# Assay results from PubChem BioAssay (NCATS).
# Records with an inconclusive call do not appear. Values without a mark were called inactive. Active and inactive are the calls of the source. Calls come from the whole dose curve; as a rule, active = well fitted inhibition curve with a large enough effect in the signal ratio, with a control signal flat (not every such curve was filed as active); inconclusive = small, poorly fitted or top-dose-only effect, or effect the other way, or a change in a side signal; inactive = no such curve, though single readings can be large or run the other way; the % refers to the signal ratio.
# Target: Peroxisome proliferator-activated receptor delta (Homo sapiens) (UniProt Q03181)
# Sequence (Q03181 whole entry, looked up): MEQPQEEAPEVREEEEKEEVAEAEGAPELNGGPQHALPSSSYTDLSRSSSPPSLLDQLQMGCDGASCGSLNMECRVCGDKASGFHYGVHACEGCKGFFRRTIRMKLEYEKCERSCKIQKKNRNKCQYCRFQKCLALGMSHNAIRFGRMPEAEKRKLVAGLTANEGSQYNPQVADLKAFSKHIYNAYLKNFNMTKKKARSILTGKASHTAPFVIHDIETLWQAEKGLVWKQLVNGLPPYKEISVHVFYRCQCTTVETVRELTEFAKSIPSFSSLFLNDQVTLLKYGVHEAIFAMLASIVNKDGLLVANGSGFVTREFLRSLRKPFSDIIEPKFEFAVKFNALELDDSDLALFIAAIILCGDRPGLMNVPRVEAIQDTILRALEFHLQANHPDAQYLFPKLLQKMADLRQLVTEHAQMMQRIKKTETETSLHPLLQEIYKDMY
# Assay: qHTS assay for small molecule antagonists of peroxisome proliferator-activated receptor delta signaling (AID 588535)
# Conditions: HEK293T PPARd-UAS-bla, beta-lactamase FRET ratio, 18 h; series mostly up to 76.7 µM; activity change, negative = inhibition: at the top concentration
# Text: NIH Chemical Genomics Center [NCGC] U.S. Environmental Protection Agency [EPA] National Institutes of Environmental Health Sciences [NIEHS] National Toxicology Program [NTP] NCGC Assay Overview The Peroxisome proliferator-activated receptors (PPARs) are lipid-activated transcription factors of the nuclear receptor superfamily with three distinct subtypes namely PPAR alpha, PPAR delta (also called PPAR beta) and PPAR gamma. All these subtypes heterodimerizes with Retinoid X receptor (RXR) and have different physiological functions. […] This role of PPAR delta implicates the potential use of its ligands in the treatment of metabolic disorders.
# NCGC Assay Protocol Summary Using a beta-lactamase reporter-gene under control Peroxisome Proliferator-Activated Receptor delta (PPAR-delta) response element, a cell-based assay [GeneBLAzer (PPAR-delta-UAS-bla assay developed by Invitrogen] was used to measure PPAR-delta ligands signaling. GeneBLAzer PPAR-delta-UAS-bla HEK293T cells were used with assay medium containing 2% charcoal/dextran FBS. The assay was performed in clear bottom black Greiner 1536-well plates. Library compounds were measured for their ability to inhibit the reporter gene activity. Compounds were screened in a titration series in 1536-well format. The fluorescence intensity (405 nm excitation, 460/530 nm emission) was measured using an EnVision plate reader. […] Concentration-response titration points for each compound were fitted to the Hill equation yielding concentrations of half-maximal inhibition (IC50) and maximal response (efficacy) values. qHTS protocol for PPAR-delta beta-lactamase assay in antagonist mode [Step] [Parameter] [Value] [Description] 1. Reagent; 5 uL; 4000 cells/well 2. Incubation; 37 C for 5 hrs 3. Compounds; 23 nL; 0.59 nM to 92 uM 4. […] Incubation; 37 C for 18 hrs 7. Detection reagent; 1 uL of CCF4-dye 8. Incubation; RT for 2 hrs 9. Detection; Fluorescence; Envision plate reader
SMILES,"activity change, negative = inhibition [%]",Potency
CN=C=S,-22,
O=[N+]([O-])c1cccc2ccccc12,,inactive
BrCCBr,,inactive
N#Cc1c(Cl)cccc1Cl,16.3,
CC(Cl)Cl,-21.8,
O=C(Cl)C(Cl)(Cl)Cl,-15.4,
Brc1ccccc1,12.1,
Brc1ccc(Oc2cc(Br)c(Br)cc2Br)c(Br)c1,,inactive
COP(N)(=O)SC (stereo not given),,inactive
C=CC(=C)C,-1.2,
Clc1ccc2ccccc2c1,-18.9,
O=C(O)COc1cc(Cl)c(Cl)cc1Cl,12.8,
Clc1cc(Cl)c(-c2cc(Cl)c(Cl)cc2Cl)cc1Cl,,inactive
NC(=S)Nc1ccccc1,,inactive
C=CCc1ccc(OC)cc1,-9.2,
Cc1cccc([N+](=O)[O-])c1,,inactive
CC(O)CCl (stereo not given),,inactive
c1nc[nH]n1,-15.4,
CC(C)(C)OOC(C)(C)C,-8.61,
CNC(=O)Oc1ccccc1OC(C)C,20.4,

SMILES,"activity change, negative = inhibition [%]",Potency
Cc1cccc(C#N)c1,15.8,
CCCCCCCCCc1ccc(O)cc1,,inactive
CC(C)OC(=O)Nc1cccc(Cl)c1,7.12,
C=CC(N)=O,,inactive
ClC(Cl)(Cl)c1ccccc1,,inactive
Oc1ccc(Cl)cc1Cl,5.06,
Cc1ccc(O)c(C)c1,,inactive
C=CC(=O)OCC,-3.91,
C=CC1CC=CCC1 (stereo not given),,inactive
Clc1nc(Cl)nc(Cl)n1,,inactive
COP(=S)(OC)Oc1ccc([N+](=O)[O-])cc1,-15.5,
CNC(=O)Oc1cccc2c1OC(C)(C)O2,14.2,
C[N+](C)(C)Cc1ccccc1,,inactive
CC(C)(C)OO,,inactive
CCOP(=S)(OCC)SCSC(C)(C)C,,inactive
COc1ccc(N)cc1,-2.23,
CC(C)(c1ccccc1)c1ccc(O)cc1,7.76,
ClC(Cl)=C(c1ccc(Cl)cc1)c1ccc(Cl)cc1,,inactive
Cc1ccc([N+](=O)[O-])cc1C,19.4,
CNC(=O)O/N=C/C(C)(C)SC,,inactive
